# Bioassay records deposited in PubChem by National Center for Advancing Translational Sciences (NCATS).
# Only some compounds are listed: those with a hit (about 1.2% of all), similar ones and a draw of the others.
# GLS inhibitor = inhibitors of human glutaminase (GLS); O94925; GLS enzymatic activity, qHTS titration; Potency, µM (highest dose often 45.5 µM), without a hit: top-dose activity change, negative = inhibition, actives largely listed as inhibitors; 0.21% of 410,000 active
#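 Read-out is an Amplex red fluorescence increase coupled through glutamate oxidase and HRP, measured before and after 30 min room-temperature incubation. hKGA is in 45 mM KH2PO4 (pH 8.2) with 0.02% Tween-20; glutamine added as 1mM solution.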
# mIDH1 inhibitor = blocks human mutant IDH1 R132H enzyme; IDH1-R132H enzyme, NADPH consumption, diaphorase/resazurin fluorescence; O75874; Potency, µM (titrated, usually from 76.6 µM), inactives show at the highest dose activity change, negative = inhibition, hits mostly inhibitors; 0.093% of 390,000 active; AID 602179; further: nearly all actives have a fitted effect of over 65% in size
#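 IDH1-R132H (0.5 ug/mL dispensed) in pH 7.5 Tris buffer was preincubated 30 min with compound, then given a substrate mix of 0.016 mM NADPH and 2 mM alpha-KG for 80 min at room temperature; remaining NADPH was read by diaphorase/resazurin fluorescence.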
# TrxR1 inh = inhibitors of rat thioredoxin reductase 1. O89049. recombinant rTrxR1, NADPH fluorescence consumption, selenite substrate. Potency, µM (highest dose often 114 µM), inactives show top-dose activity change, negative = inhibition, actives largely listed as inhibitors. 1% of 390,000 active. AID 588453; further: nearly all actives have a fitted effect of over 65% in size
# Target sequence (O89049 whole entry, looked up): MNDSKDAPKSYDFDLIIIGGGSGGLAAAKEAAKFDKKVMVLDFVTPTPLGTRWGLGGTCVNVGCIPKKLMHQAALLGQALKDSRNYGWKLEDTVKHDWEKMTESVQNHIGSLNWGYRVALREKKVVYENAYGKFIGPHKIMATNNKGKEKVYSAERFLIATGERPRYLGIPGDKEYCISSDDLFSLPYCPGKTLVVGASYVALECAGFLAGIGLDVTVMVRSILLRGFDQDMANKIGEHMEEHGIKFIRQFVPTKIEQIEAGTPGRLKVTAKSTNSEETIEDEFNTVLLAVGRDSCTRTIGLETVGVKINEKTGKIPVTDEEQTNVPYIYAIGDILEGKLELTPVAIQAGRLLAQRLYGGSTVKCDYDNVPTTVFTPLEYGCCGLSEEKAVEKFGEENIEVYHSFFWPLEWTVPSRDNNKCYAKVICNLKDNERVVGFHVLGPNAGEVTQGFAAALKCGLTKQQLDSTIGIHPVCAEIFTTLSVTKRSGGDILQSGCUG
#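 Rat TrxR1 (90 nM in the dispensed reagent) was pre-reduced with 400 uM NADPH for 5 min at room temperature, then incubated with compound for 15 min. After 400 uM selenite was added, NADPH fluorescence (Ex 340/Em 450 nm) was followed for 8 min.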
# TrxR1 substrate = substrates of rat thioredoxin reductase 1; purified TrxR1 substrate turnover, NADPH consumption readout; Potency, µM (highest dose often 114 µM), inactives show at the highest dose activity change, negative = substrate turnover; 0.01% of 390,000 active; AID 588456; further: nearly all actives have a fitted effect of over 50% in size
#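 Rat TrxR1, dispensed at 90 nM, was prereduced with 400 uM NADPH (final) for 5 min at ~22 deg C, then incubated with compound 15 min before 400 uM selenite. A first-read NADPH fluorescence drop versus no-compound background flagged substrates.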
# Active calls of the source: *; i = inactive; ? = inconclusive; / = no result given; ! = not active in a repeat; [ ] = another dose, or the depositor's remark. The call rests on the fitted dose curve; in most records, active means well fitted curve in the direction sought with a large enough effect; inconclusive means small, poorly fitted or top-dose-only effect, or another doubt; inactive means no such curve, though single readings can be large; an effect the other way counts as inactive or inconclusive. On the % scale 0 is the no-effect control and ±100 the full control effect; potency means the concentration at half of the fitted maximal effect.
SMILES,GLS inhibitor,mIDH1 inhibitor,TrxR1 inh,TrxR1 substrate
Cc1ccc(N(CC(O)COCc2ccco2)S(=O)(=O)c2ccc(C)cc2)cc1 (stereo not drawn),1%,6%,7.1µM*,4%
Cc1cc(C)c2nc(NC(=O)C3CC(=O)N(Cc4ccco4)C3)sc2c1 (stereo not drawn),-2%,3%,13%[57.1 µM],-14%
Cc1ccc(CNC(=O)Cn2ccc3ccccc3c2=O)o1,0%,3%,40µM*,0%
CC(C)Oc1cccc(C(=O)Nc2ccc3oc(-c4cccc(Cl)c4)nc3c2)c1,-14%,-25%,-1%,76%
Cc1ccc(NC(=O)CCc2nc(-c3ccccc3F)no2)c(C)c1,-6%,2%,4%,-7%
Cc1ccc(S(=O)(=O)/C(C#N)=C/c2c(N3CCC(C(N)=O)CC3)nc3c(C)cccn3c2=O)cc1,?,?,-7%,-5%
Oc1ccc(CNc2ccc(F)cc2)c2cccnc12,31%,7%,0.63µM*,4%
CSc1nc(SCC(=O)O)c2sc3nc(-c4ccccc4)c4c(c3c2n1)CCC4,14µM*,-3%,?,-6%
O=C(CCO)c1ccc(O)cc1,7.9µM*,-19%,?,-1%
Cc1ccc(C)c2c1NC(C(=O)O)C1CC=CC21 (stereo not drawn),/,/,3.2µM*,6%
CCOc1cc(C=NN2CCCCCC2)ccc1O,11µM*,0%,0%[57.1 µM],-8%
CC(C)CCn1c(=O)c2ccccc2n2c(CCl)nnc12,9%,12%,22µM*,13%[57.1 µM]
Cc1ccc(C(=O)c2cn(Cc3ccccc3F)c3cc4c(cc3c2=O)OCO4)cc1,1%,-20%,17%,5%
CSc1nc(-c2ccco2)nn1C(=O)c1ccc(C)cc1,26%,-1%,20µM*,7%
COc1ccc(S(=O)(=O)Nc2cccc(F)c2)cc1C,8%,-4%,14%,-7%
CC(=O)Nc1nonc1-c1nnc(SCc2ccc(F)cc2Cl)n1C,5%,26%,8%,6%
N#Cc1c(-c2ccco2)nc(SCC(=O)Nc2cccc(Cl)c2)[nH]c1=O,-16%,1%,14µM*,-4%
CC(=O)Nc1ccc(S(=O)(=O)Nc2cc(C)on2)cc1,6%,/,/,/
CC(C)(C)C(=O)NCc1ccc(C(=O)CSc2nnc3n2CCCCC3)s1,-9%,15%,/,/
Cc1ccc(N2C(=O)C3C4C=CC(CNC(=S)Nc5cccc(Cl)c5)(O4)C3C2=O)cc1 (stereo not drawn),0%,4%,7.9µM*,-14%
Cc1nnc(NC(=O)CSc2nccn2Cc2ccc(Cl)cc2)s1,4%,15%,9%[57.1 µM],7%[57.1 µM]
COc1ccc(/C=N/N(Cc2ccccc2)c2ccccc2)cc1O,16µM*,5%,1%[57.1 µM],-9%[57.1 µM]
Cc1cc(O)c(C(c2ccccc2)N2CCN(C)CC2)c(=O)n1Cc1ccco1 (stereo not drawn),0%,20%,8.9µM*,1%[57.1 µM]
O=[N+]([O-])c1ccc(/C=C2\C=Cc3ccccc32)cc1,/,/,36%,7%
N#C/C(=C/c1ccc(N2CCOCC2)o1)c1ccc(Br)cc1,0%,7%,11µM*,-17%
SMILES,GLS inhibitor,mIDH1 inhibitor,TrxR1 inh,TrxR1 substrate
O=C(O)c1ccc2c(c1)C(=O)/C(=C\c1ccco1)C2=O,11µM*,0%,?,-9%
CNC(CC(=O)c1ccc([N+](=O)[O-])cc1)C(Cl)(Cl)Cl (stereo not drawn),?,5%,0.63µM*,?
COc1ccc(/C(O)=C2/C(=O)C(=O)N(CCN3CCOCC3)C2c2ccccn2)cc1OC (stereo not drawn),-4%,7%,45µM*,-11%
COC(=O)CN(C)C1CC(=O)N(c2ccc(Cl)cc2)C1=O (stereo not drawn),1%,7%,35µM*,-1%
N#C/C(=C\c1ccc(N2CCOCC2)o1)c1ccccc1,22%,9%,3.5µM*,-3%
Cc1cc(/C=C2\C=Cc3ccccc32)cc(C)c1[N+](=O)[O-],/,/,20µM*,-5%
Cn1c(N2CCC(C(N)=O)CC2)nc2c1c(=O)n(Cc1ccc(Br)cc1)c(=O)n2C,13µM*,0%,7%,0%
O=C(CSc1nnc(-c2ccco2)n1CC1CCCO1)c1ccc(F)cc1 (stereo not drawn),?,-3%,16µM*,-1%
CCOC(=O)c1c(NC(=O)c2nc(SCC)ncc2Cl)sc(C(C)=O)c1C,3%,10%,22%,-1%
CSc1cccc(NC(=S)NC(=O)CCc2ccccc2)c1,7%,7%,-30%,10%
CSCC[C@H](NC(=O)[C@@H](Cc1ccc(O[S+](=O)([O-])O)cc1)NC(=O)[C@H](N)CC(=O)O)C(=O)NCC(=O)N[C@@H](Cc1c[nH]c2ccccc12)C(=O)N[C@H](CCSC)C(=O)N[C@H](CC(=O)O)C(=O)N[C@@H](Cc1ccccc1)C(N)=O,-14%,/,/,/
COC(=O)c1ccc(-n2c(CCC(=O)O)ccc2-c2ccc(C)cc2)cc1,8%,-19%,45µM*,5%
CCCSc1ncc(Cl)c(C(=O)Nc2ccc(S(=O)(=O)N(C)c3ccccc3)cc2)n1,-2%,/,8%,7%
Cc1ccc(NC(=O)c2nc(S(=O)(=O)Cc3ccccc3F)ncc2Cl)cc1C,/,/,3.2µM*,-6%
CC(=C/C(=O)O)/C=C/c1ccc(Cl)o1,18µM*,2%,?,10%[57.1 µM]
Cc1c(C(=O)Oc2cc(N)n(S(C)(=O)=O)n2)cccc1[N+](=O)[O-],-9%,-2%,25µM*,5%
COC(=O)Cc1c(C)c2ccc3c(c2oc1=O)CN(Cc1ccccc1Cl)CO3,24%,0%,?,i
Cn1cc(-c2cc3n(n2)CCC(=O)N3CC(=O)O)c2ccccc21,1%,/,9%,5%
COC(=O)CSC1=C(C#N)C(=O)NC(c2ccccc2)S1 (stereo not drawn),-3%,21%,28µM*,-24%
Cc1cc2nc3c(nc2cc1C)C(O)=C3O,0%,2%,2.5µM*,1%
N#C/C(=C/c1ccc(N2CCOCC2)o1)c1nc2ccccc2[nH]1,4%,5%,-20%[57.1 µM],5%[57.1 µM]
N#CC1=C(N)N(c2ccc(F)cc2)C2=C(C1c1ccc(O)cc1)S(=O)(=O)CC2 (stereo not drawn),-18%,1%,7.9µM*,9%[57.1 µM]
O=C(c1cc(-c2ccco2)on1)N1CCc2ccccc2C1,-6%,-4%,32µM*,-8%
O=[N+]([O-])c1ccc(/C=N/Nc2ccc3ccccc3c2)o1,17%,0%,?,-17%
Cc1ccc2cccc(NC(=O)COc3ccccc3Cl)c2n1,4%,1%,-1%,7%[11.4 µM]
SMILES,GLS inhibitor,mIDH1 inhibitor,TrxR1 inh,TrxR1 substrate
Cn1nc(-c2cccnc2)nc2c(=O)n(C)c(=O)nc1-2,/,/,-21%,?
Nc1ccc(/C=C/c2ccnc3ccccc23)c(N)c1,/,/,?,-5%
Cc1cc(NS(=O)(=O)c2ccc(NC(=S)NC(=O)c3ccc(C(C)(C)C)cc3)cc2)no1,13%,0%,45µM*,3%[0.457 µM]
Oc1cc2cc(-c3csc(-c4ccc(F)cc4)n3)cc3c2n1CCC3,/,/,27%,6%
Cc1ccc(S(=O)(=O)c2ncccc2[N+](=O)[O-])cc1,-7%,15%,2µM*,-1%[57.1 µM]
COc1cccc(/C=C/c2nc(C#N)c(N3CCC(C(N)=O)CC3)o2)c1,0%,2%,79µM*,i
COC(=O)C1=NN(c2ccc(OC)cc2)C2C(=O)N(c3ccccc3OC)C(=O)C12 (stereo not drawn),0%,0%,-1%,3%[57.1 µM]
CC1=CC(=O)C(C(C)C)=C/C1=N\OC(=O)c1cccc2nc(C)oc12,9%,6%,-21%,-12%
O=S(=O)(O)OCC1OC(COS(=O)(=O)O)(C2(OS(=O)(=O)O)OC(CO)C(OS(=O)(=O)O)C(OS(=O)(=O)O)C2OS(=O)(=O)O)C(OS(=O)(=O)O)C1OS(=O)(=O)O (stereo not drawn),5%,/,/,/
